Results filed as inconclusive are left out. The source made the active and inactive calls. Calls come from the whole dose curve; as a rule, active = well fitted inhibition curve with a large enough effect; inconclusive = small, poorly fitted or top-dose-only effect; inactive = flat fitted curve, though single readings scatter.
tested on: HACAT; test: qHTS assay to identify novel small-molecules to repurpose for Merkel cell carcinoma treatment (AID 1296009); details: MCC and control cell lines, CellTiter-Glo viability, 72 h; at 44.8 µM (top of the series) unless noted; note: nearly all actives have a fitted effect of over 60% in size
In short: (§1)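 Dose-response viability screen; 72 hr exposure at 37 degree celsius; CellTiter-Glo added, 10 min room temperature, luminescence read; RLUs scaled between no-cell and DMSO wells.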
% is set by controls: 0 for no effect and ±100 for the full control effect; potency is the fitted concentration of half-maximal effect.

SMILES | outcome
O=[N+]([O-])c1cc([N+](=O)[O-])c2ccccc2c1 | inactive [at 92 µM]
C=CCC1=C(C)C(OC(=O)C2C(C=C(C)C)C2(C)C)CC1=O (configuration not stated) | inactive [at 92 µM]
COc1nn(CSP(=S)(OC)OC)c(=O)s1 | inactive [at 92 µM]
C[C@]12COC(=O)C[C@@H]1CC[C@@H]1[C@H]2CC[C@@]2(C)[C@H]1CC[C@]2(C)O | inactive

tested on: MCC-13; test: as above; details: MCC and control cell lines, CellTiter-Glo viability, 72 h; series mostly up to 46 µM; activity change, negative = cytotoxicity: at the top concentration
In short: as §1

SMILES | activity change, negative = cytotoxicity | Potency
O=[N+]([O-])c1cc([N+](=O)[O-])c2ccccc2c1 | -1.87% [at 92.7 µM] (inactive) | 
c1cc2ccc3cccc4ccc(c1)c2c34 | 10.5% [at 92.7 µM] (inactive) | 
ClC1=C(Cl)[C@]2(Cl)[C@@H]3[C@@H]4C[C@@H]([C@H]5O[C@@H]45)[C@@H]3[C@@]1(Cl)C2(Cl)Cl | -6.82% [at 92.7 µM] (inactive) | 
CC(C)[C@H]1C(=O)N[C@H](CO)Cc2c[nH]c3cccc(c23)N1C | -29% (inactive) | 
C=CCC1=C(C)C(OC(=O)C2C(C=C(C)C)C2(C)C)CC1=O (configuration not stated) | 0.306% [at 92.7 µM] (inactive) | 
C[C@]12COC(=O)C[C@@H]1CC[C@@H]1[C@H]2CC[C@@]2(C)[C@H]1CC[C@]2(C)O | 1.4% (inactive) | 
Nc1ccc(N=Nc2ccccc2)cc1 | -16.2% [at 92.7 µM] (inactive) | 
CCCCCCCCc1ccc(O)cc1 | -7.44% [at 92.7 µM] (inactive) | 
COC[C@H]1OC(=O)c2coc3c2[C@@]1(C)C1=C(C3=O)[C@@H]2CC[C@H](O)[C@@]2(C)C[C@@H]1OC(C)=O | -4.78% (inactive) | 
O=S(=O)(c1ccc(Cl)cc1)c1ccc(Cl)cc1 | 2.48% [at 92.7 µM] (inactive) | 
CC(=CCCC1=CCC(C2=CC(=O)OC2O)OC1O)CCC1=C(C)CCCC1(C)C (configuration not stated) | -4.48% (inactive) | 
CCCN(CCC)c1c([N+](=O)[O-])cc(S(N)(=O)=O)cc1[N+](=O)[O-] |  | 24.3 µM (active)
c1ccc(CCCN2CCN(CCOC(c3ccccc3)c3ccccc3)CC2)cc1 | -11.3% (inactive) | 
